# The supplement of paper PMC10105736
# A number with no mark means an inactive call.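 Rule for the calls: active = MAPPIT score above the 99th percentile of random reference set scores in the same batch; inactive = at or below it.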
# Assays:
# Assay in all cases: MAPPIT interaction score (arbitrary units); higher = stronger binary interaction signal, active = hit call of the paper
# Sod3 = settings: MAPPIT configuration: N-N; pair source set: Lit-BS-16
# Swt1 = settings: MAPPIT configuration: N-N; pair source set: Finley_Y2H
# Su(var)2-10 = settings: MAPPIT configuration: N-N; pair source set: DPIM
# Sxl = settings: MAPPIT configuration: N-N; pair source set: Lit-BM-16
# Ssrp = settings: MAPPIT configuration: N-C; pair source set: Lit-BM-16
# 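Note: HEK293T cells with Epo stimulation, STAT-responsive firefly luciferase reporter, fold induction versus unstimulated cells divided by the larger fold induction of two negative controls lacking either bait or prey.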
binder,measurement,setting,value
noc (protein) MVVLEGGGGVVTIGNNQYLQPDYLAPLPTTMDAKKSPLALLAQTCSQIGADSSAVKPLLAMDKNKTKPGACSSSSNSSSSSGSAEISAAKSPSGQAKSPKSSTPISSTATSASLSNTSTGEIKLAFKPYETNVLSHQNQNSFKSSSSLDAEPTRPSSKNSSSAQERVPSRSKSNATPTDGGKAEISAHDSSSSRKTVSPSGSSQRGASPIVRSGMEVLNNANGTAQHPKEMSSMAAAAAAAAAAYKAAGPYGLNPLSALCCPPGMEQHANPAFRPPFAGGFSHHHAAMLAVAANGGYPGGAPGGGPAGQPNPYISYQRIKTPAGGEAIVPVCKDPYCQGCPYSAHTQQMLMGAPCPAGCTQCEHQKYGLAMASAAGLPPAHPYSQAAAAAAANAAAARSAPYVCSWVVGDAYCGKRFQTSDELFSHLRTHTGNLSDPAAAAAALAQSQAQSLLGTLFPPSALRAGYPTPPLSPMSAAAAAARYHPYAKPPPGALAGGPSPFGAAGAFNPAAAAAAAALGPYYSPYAMYGQRMGAAHQ,MAPPIT interaction score,Sod3,0.758
Zpr1 (protein) MSTVSDPNSSNPPESAGNIRPEPIFREINAEQTDEIVEVESACMNCFETGVTRLLPTKIPFFREVVLMSFKCDHCGHINNEMQSASEIQKSGIRIELRVQSVADLNRRVVRSDNSSISIPEIELEIPVQSQKGEVTTVEGIIERTIAGLSQDQEKRRIDHPETAASIEKYIERLHRLKEVTTPFQVLLEDISGNSFIENPLAPAADPQLKTSYFTRSQQQNEQLGLYEQNHEEQHLLKPIAEDSWPIENLHGEVLQFPTNCPSCQAPCETNMKLTNIPHFKEVVIMATVCGACGHKTNEVKSGGGVEAQGVRFRVQIASREDLTRDVLKSETCSMSIPELDLEVGPHALCGRFTTVEGLLVAMRDQLDGTLFHDSADDATKQQMQRFLDTFEDVMNLKRVITLVLEDPAGNTYVQSLSDDDSEPDDKLTVERYDRSYEDNEDLGLNDMKTEGYEEKA,MAPPIT interaction score,Swt1,-0.39
Calr (protein) MMWCKTVIVLLATVGFISAEVYLKENFDNENWEDTWIYSKHPGKEFGKFVLTPGTFYNDAEADKGIQTSQDARFYAASRKFDGFSNEDKPLVVQFSVKHEQNIDCGGGYVKLFDCSLDQTDMHGESPYEIMFGPDICGPGTKKVHVIFSYKGKNHLISKDIRCKDDVYTHFYTLIVRPDNTYEVLIDNEKVESGNLEDDWDFLAPKKIKDPTATKPEDWDDRATIPDPDDKKPEDWDKPEHIPDPDATKPEDWDDEMDGEWEPPMIDNPEFKGEWQPKQLDNPNYKGAWEHPEIANPEYVPDDKLYLRKEICTLGFDLWQVKSGTIFDNVLITDDVELAAKAAAEVKNTQAGEKKMKEAQDEVQRKKDEEEAKKASDKDDEDEDDDDEEKDDESKQDKDQSEHDEL,MAPPIT interaction score,Su(var)2-10,1.1
Unr (protein) MNTQSKVYRTGEEIYDNLPCDSYFNMNAIRNLGIPTTFPTIGTFTLDSTTLGLQPQGQGPSPQQQQHQQQQQQQQQQHQQNMHHHQHQQQHMQQQQQQQQHQQQHQQQQHQQQQQHQQQQQQQQQHPTIGMFDANEVNDVIQNPPQIGVFQSNSVLTNGAGSGSSIFGSQSSNSSAAAADPSQTTRETGIIEKLLHSYGFIQCCERQARLFFHFSQFSGNIDHLKIGDPVEFEMTYDRRTGKPIASQVSKIAPEVVLSEERVTGTVTTELRTDSANNVLNSSETTGRISYENRGECFFLPYTKDDVEGNVNLRAGDKVSFQIATNQRGNLGACHIRLENPAQPVKYRGVVCSMKESFGFIERADVVKEIFFHFSEAEGNVELRPGDDVEFTIQTRSSASVPPQGREFACNITRLAPGSVIFEDVDSTVYKGQVLKSLDRNNPVRQNNDPLPGRIRYRALDYSEVEVPFGDKDQKGDFTLRHGDWVQFLLATDRRDQLQRATSIALLDETFKVSGEKREQGTIASLKEGFGFLRCVERQARLFFHFTEVLDTSREIDINDEVEFTVIQEPGLAYNNSRLQAIRIKHLPPNSVQFETLVASNIEGCVTREAPKSPIKSQDRVEGGVITYEHADVKKTIMYFLKDCEKPPRIGERVRFDIYMVKRNKECIAVNVQQVSLHQQQQQQQQQLHLNQSNAGANINQNDQLGGLSNGISSSSSNASLQNGYVMHGSPGGSTSSVGSNNPVHLDEFKMENNNHAGSDAGQVYRGFIAVMKENFGFIETLSHDEEVFFHFSNYMGNPNWLELGQEVEYTLARNGNTSVSGNCLPAENVRMLPKNSIPQPAVLETTHNGVVARPLRCINPDQQEYAGLIEILDELRTTVISQHEFGITSLVNKRDLLQKGDLVSFRIDESGRAACVNAVRQKKRATVDSIKGQFGFLNFEVEDGKKLFFHMSEVQGNTVALHPGDTVEFSVVTNQRNGKSSACNVLKINDRPDRLISRLKLNGDDTVPRLILIRAPKGPQGKGFSVLARHPRIPGNLVE,MAPPIT interaction score,Sxl,1.51
dre4 (protein) MSSFVLDKEAFVRRVKRLYTEWRAPSIGHDDALRNLDCIMSIVGVEEDVMYSKSMALQLWLLGYELTDTISVFCSDAVYFLTSKKKIEFLKQTQNITEEGFPEINLLVRDRTDKDQGNFEKLIKALQNSKKGKRLGVFAKDAYPGEFSEAWKKSLTASKFEHVDISTIIAYLMCPKDESEINNIRKASLVSMDIFNKYLKDEIMDIIDSDRKVKHNKLSDGCEAAIGEKKYTSGLDPRLLDMAYPPIIQSGGAYSLKFSAVADKNPLHFGVIVCSLGARYKSYCSNISRTFLVNPTEAMQENYTFLVSVQEEILKLLVPGTKLCDVYEKTLDFVKKEKPSMVDNLPKSFGFAMGLEFRENSIVIGPKCQALLKKNMVFNLHVGISNLTNPEATDKEGKNYALFIGDTVLVGEQSPASVMTPSKKKIKNVGIFIKDDSDEEDVDDKKTAKEDQGTEILGRSKRNAVLESKLRNEINTEEKRKEHQRELAQQLNERAKDRLARQGNSKEVEKVRKNTVSYKSISQMPREPEVKELKLYVDKKYETVIMPVFGIQVPFHISTIKNISQSVEGEYTYLRINFFHPGATMGRNEGGLYPQPEATFVKEVTYRSSNVKEHGEVGAPSANLNNAFRLIKEVQKRFKTREAEEREKEDLVKQDTLILSQNKGNPKLKDLYIRPNIVTKRMTGSLEAHSNGFRYISVRGDKVDILYNNIKSAFFQPCDGEMIILLHFHLKYAIMFGKKKHVDVQFYTEVGEITTDLGKHQHMHDRDDLAAEQAERELRHKLKTAFKSFCEKVETMTKSVVEFDTPFRELGFPGAPFRSTVTLQPTSGSLVNLTEWPPFVITLDDVELVHFERVQFHLRNFDMIFVFKEYNKKVAMVNAIPMNMLDHVKEWLNSCDIRYSEGVQSLNWQKIMKTITDDPEGFFEQGGWTFLDPESGSEGENETAESEEDEAYNPTDAESDEESDEDSEYSEASEDSEESDEDLGSDEESGKDWSDLEREAAEEDRNHDYAADDKPRNGKFDSKKHGKSSKHSPSKSSKDKYNSRDKHHSSSSSGNKSSSKDKDRKRSRDDSRDNGHKSKKSRH,MAPPIT interaction score,Ssrp,0.759
